The values below come from PubChem BioAssay (EPA / NIEHS).

Each structure is given as a SMILES string. Records with an inconclusive call do not appear. Active and inactive are the calls of the source. How the source made its calls, unless noted: active means hit-call score of the fitted dose curve at least 0.9, where 1 is the maximum; inactive means score below 0.9.

The nature of experiment [1]: ATG_TCF_b_cat_CIS: Attagene CIS-FACTORIAL HepG2 Assay for human T-Cell-Factor with beta-catenin (TCF/b-cat) (AID 2282965). As to conditions: HepG2 TCF/beta-catenin cis-reporter transcription, actives raise or lower the signal. An outline of the steps:
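HepG2, transient MRTU transfection, cis-element-driven reporters (endogenous TFs). 24 h compound exposure. Readout: reporter mRNA by RT-PCR + 6-FAM primer extension, HpaI digest, capillary electrophoresis. Gain/loss fit vs DMSO baseline.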

Experiment [2] in a line: ATG_TAL_CIS: Attagene CIS-FACTORIAL HepG2 Assay for human TAL Basal Promoter (AID 2282966).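 Further: background control endpoint measuring basal TAL promoter reporter mRNA not a specific factor.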 The settings on record: HepG2 Attagene cis-factorial TAL promoter reporter; actives raise or lower the signal. An outline of the steps: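 Readout: reporter mRNA, fluorescence by CE. System: HepG2, transient multi-reporter transfection, endogenous TF activity. Exposure: 24 h. Analysis: bidirectional, DMSO-normalized; background control.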

The nature of experiment [3]: ATG_TGFb_CIS: Attagene CIS-FACTORIAL HepG2 Assay for human Transforming Growth Factor (TGF) (AID 2282967). As to conditions: HepG2 Attagene CIS TGFb reporter, mRNA transcription; actives raise or lower the signal. The method in brief: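 Cells were dosed for 24 hours, after which total RNA was reverse-transcribed and reporter sequences amplified, labeled and sized by capillary electrophoresis. Activity was fitted in both directions against DMSO.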

A short description of experiment [4]: ATG_VDRE_CIS: Attagene CIS-FACTORIAL HepG2 Assay for human Vitamin D Receptor Element (VDRE) (AID 2282968). As to conditions: HepG2 VDRE cis-reporter transcription, actives raise or lower the signal. The method in brief:
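Transiently transfected HepG2 cells carrying cis-regulated reporter transcription units were exposed for 24 h. Reporter mRNA was measured by RT-PCR with fluorescent labelling and capillary electrophoresis, and fitted in both directions against DMSO.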

Experiment [5] deals with Estrogen receptor (Homo sapiens) (UniProt P03372). The experiment in a line: ATG_ERa_TRANS: Attagene TRANS-FACTORIAL HepG2 Assay for human Estrogen Receptor alpha (ERa) (AID 2282970; active means hit-call score of the fitted dose curve at least 0.9, where 1 is the maximum). The settings on record: HepG2 Attagene TRANS ERa GAL4 reporter, mRNA. The method in brief:
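Transactivation via ERa-Gal4 chimera in HepG2; 24 hour incubation; reporter mRNA detected by fluorescence RT-PCR and capillary electrophoresis.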

In experiment [6] the target is X-box-binding protein 1 (Homo sapiens) (UniProt P17861). The experiment in a line: ATG_Xbp1_CIS: Attagene CIS-FACTORIAL HepG2 Assay for human X-box Binding Protein 1 (XBP1) (AID 2282972). As to conditions: HepG2 XBP1 cis-element reporter, Attagene multiplex; actives raise or lower the signal. The method in brief: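 HepG2, transient MRTU transfection (cis-promoter driven), 24 h compound exposure. Total RNA → oligo(dT) RT → PCR → 6-FAM labeling → HpaI cut → CE. Bidirectional fit vs DMSO.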
X-box-binding protein 1 (Homo sapiens), sequence (P17861 whole entry, looked up): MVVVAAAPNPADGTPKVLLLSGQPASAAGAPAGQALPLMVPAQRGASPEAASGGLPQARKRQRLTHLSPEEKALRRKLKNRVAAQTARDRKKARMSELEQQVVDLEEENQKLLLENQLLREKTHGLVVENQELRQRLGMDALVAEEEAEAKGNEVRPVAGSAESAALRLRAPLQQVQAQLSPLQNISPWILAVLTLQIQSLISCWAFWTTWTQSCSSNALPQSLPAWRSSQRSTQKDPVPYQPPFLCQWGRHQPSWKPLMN

A short description of experiment [7]: ATG_M_19_TRANS: Attagene TRANS-FACTORIAL HepG2 Assay for M19 Transcription Factor (Internal Marker) (AID 2282974; active means hit-call score of the fitted dose curve at least 0.9, where 1 is the maximum). As to conditions: HepG2 Attagene TRANS-FACTORIAL M19 internal marker reporter. The method in brief: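 Transfected HepG2 (GAL4-UAS MRTUs), 24 h compound, TriZol RNA, DNase-treated RT, reporter PCR, FAM label, HpaI digest, CE fluorescence; gain vs DMSO.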

A short description of experiment [8]: ATG_GAL4_TRANS: Attagene TRANS-FACTORIAL HepG2 Assay for GAL4 (Internal Marker) (AID 2282976; active means hit-call score of the fitted dose curve at least 0.9, where 1 is the maximum). The settings on record: HepG2 Attagene TRANS GAL4 internal marker reporter. The method in brief: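 Fluorescence from capillary electrophoresis of labelled RT-PCR products quantifies reporter mRNA induction after 24 h dosing of HepG2 cells carrying transfected GAL4-UAS reporter transcription units. Vehicle DMSO serves as baseline.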

The target in experiment [9] is Steroid hormone receptor ERR1 (Homo sapiens) (UniProt P11474). The experiment in a line: ATG_ERRa_TRANS: Attagene TRANS-FACTORIAL HepG2 Assay for human Estrogen-Related Receptor alpha (ERRa) (AID 2282971; active means hit-call score of the fitted dose curve at least 0.9, where 1 is the maximum). The settings on record: HepG2 Attagene TRANS reporter, ERRa transactivation. The method in brief: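 HepG2 cells were transiently transfected with multiple GAL4-UAS reporter units, then dosed with compound for 24 h. Total RNA was reverse-transcribed, reporter cDNA PCR-amplified and fluorescently labelled, and fragments resolved by capillary electrophoresis; induction was compared with DMSO.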
Steroid hormone receptor ERR1 (Homo sapiens), sequence (P11474 whole entry, looked up, the tested form may be a part): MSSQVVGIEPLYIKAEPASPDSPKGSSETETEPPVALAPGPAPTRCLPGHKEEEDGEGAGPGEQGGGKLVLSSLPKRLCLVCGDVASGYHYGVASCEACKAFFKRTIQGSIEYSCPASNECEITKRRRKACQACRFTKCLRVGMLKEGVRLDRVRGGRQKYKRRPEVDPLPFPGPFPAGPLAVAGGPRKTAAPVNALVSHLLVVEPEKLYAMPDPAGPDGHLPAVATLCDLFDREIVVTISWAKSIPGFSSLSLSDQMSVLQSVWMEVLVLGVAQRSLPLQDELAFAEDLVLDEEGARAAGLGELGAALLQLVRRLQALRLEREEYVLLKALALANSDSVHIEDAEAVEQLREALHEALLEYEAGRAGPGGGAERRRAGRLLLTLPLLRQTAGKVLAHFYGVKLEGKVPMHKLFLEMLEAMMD

Estrogen receptor (Homo sapiens), sequence (P03372 whole entry, looked up, the tested form may be a part): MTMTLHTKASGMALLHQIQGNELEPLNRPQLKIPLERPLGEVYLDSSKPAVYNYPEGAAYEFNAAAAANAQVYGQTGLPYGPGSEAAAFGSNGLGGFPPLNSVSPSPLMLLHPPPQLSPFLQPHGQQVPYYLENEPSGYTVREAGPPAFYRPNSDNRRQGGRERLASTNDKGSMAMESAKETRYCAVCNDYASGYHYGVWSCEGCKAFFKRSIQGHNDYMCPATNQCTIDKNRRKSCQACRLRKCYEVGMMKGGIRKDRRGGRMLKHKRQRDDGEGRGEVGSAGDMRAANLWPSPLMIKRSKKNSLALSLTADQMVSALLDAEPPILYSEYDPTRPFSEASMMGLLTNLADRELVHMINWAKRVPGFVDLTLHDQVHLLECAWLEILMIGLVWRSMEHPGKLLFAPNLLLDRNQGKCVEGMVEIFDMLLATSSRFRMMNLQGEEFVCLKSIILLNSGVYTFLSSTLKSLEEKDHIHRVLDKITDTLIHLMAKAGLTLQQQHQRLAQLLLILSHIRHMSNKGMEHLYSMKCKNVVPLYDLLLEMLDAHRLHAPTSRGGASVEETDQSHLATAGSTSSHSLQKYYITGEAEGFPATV

As to `O=C(C=Cc1ccccc1)OCCCc1ccccc1`, the result in experiment [1], in experiment [2], in experiment [3], in experiment [4], in [6] and in experiment [7] was inactive. The result in [8] was inactive. In addition, in experiment [5], the concentration at half-maximal activity (AC50) was 15.3 µM (active).

Regarding `CCCc1ccc(N)cc1`, the result in experiment [1], in experiment [2], in experiment [3], in experiment [4], in experiment [5] and in experiment [6] was inactive. Also, in experiment [8], the outcome was inactive.

In the case of `CC(=O)OC/C=C(C)/C=C/C=C(C)/C=C/C1=C(C)CCCC1(C)C`, the AC50 in experiment [1] was 100 µM (active); in experiment [3], 1.23 µM (active); in experiment [4] it was 0.946 µM (active). Further, the call in experiment [2], in experiment [5], in experiment [6] and in experiment [8] was inactive.

As for `CCCCCCCCCCCCCCCCCC(=O)OCCCCCCCCCCCCCC(C)C`, the call in experiment [1], in experiment [2], in experiment [3], in experiment [4], in experiment [5] and in experiment [6] was inactive. In addition, the call in [8] was inactive.

For the compound `c1ccc(Sc2ccccc2)cc1`, the call in [1], in [2], in experiment [3], in experiment [4], in experiment [6] and in [7] was inactive. In addition, the outcome in experiment [8] was inactive. In addition, in experiment [5], the AC50 was 38.3 µM (active).

`CC(C)(O)CCc1ccccc1`: the call in experiment [1], in experiment [2], in experiment [3], in experiment [4], in experiment [5] and in [6] was inactive.

For `CCCCCCCCCC(=O)OCC`, the compound was classed as inactive in [1], in experiment [2], in experiment [3], in experiment [5], in [6] and in experiment [8]. For the same compound, in [4], the AC50 was 44.1 µM (active).

On to `O=C(OCc1ccccc1)c1ccccc1O`, for which the outcome in experiment [1], in [2], in experiment [3], in experiment [4], in experiment [6] and in experiment [7] was inactive. Also, the AC50 in [5] is 43 µM (active).

Take `O=C(O)c1ccco1`: the call in experiment [1], in experiment [2], in experiment [3], in experiment [4], in experiment [5] and in [6] was inactive. The call in experiment [7] was inactive.

On to `CCCCCCCCCCCCOC(C)=O`, for which the outcome in [1], in experiment [2], in experiment [3], in [4], in experiment [5] and in experiment [6] was inactive. For the same compound, the compound was called inactive in [7] and in experiment [8].

In the case of `CC(CCO)CC(C)(C)C` (stereo not drawn), the result in experiment [1], in [2], in experiment [3], in experiment [4], in [5] and in experiment [6] was inactive. Besides, the outcome in [7] was inactive.

Consider `NC(=O)c1cccnc1`, for which the call in experiment [1], in [2], in experiment [3], in [4], in [5] and in experiment [6] was inactive. Also, the compound was classed as inactive in experiment [7] and in experiment [8].

As for `CCCCCc1cccc(=O)o1`, the call in [1], in experiment [2], in experiment [3], in experiment [4], in experiment [5] and in experiment [6] was inactive. Moreover, in experiment [7], the compound was classed as inactive.

`COc1ccc2[nH]cc(CCNC(C)=O)c2c1`: the call in experiment [1], in [2], in experiment [3], in experiment [4], in experiment [5] and in [6] was inactive. Further, in experiment [8], the result was inactive.

Take `CCC(=O)OC/C=C(\C)CCC=C(C)C`: the compound was called inactive in experiment [1], in [2], in experiment [3], in experiment [4], in experiment [5] and in experiment [6]. The compound was called inactive in experiment [7] and in [8].

Take `CCCC1CCOC(C)S1` (stereo not drawn): the result in experiment [1], in experiment [2], in experiment [3], in [4], in [5] and in experiment [6] was inactive. For the same compound, the outcome in [7] and in experiment [8] was inactive.

With `CCc1cccc(O)c1`, the outcome in experiment [1], in [2], in experiment [3], in experiment [5], in experiment [6] and in experiment [8] was inactive. Further, in experiment [4], the AC50 was 49.3 µM (active).

With `O=[N+]([O-])c1cc(N(CCO)CCO)ccc1NCCO`, the call in experiment [1], in experiment [2], in experiment [3], in experiment [4] and in [6] was inactive.

For the compound `CCC(C)(C)c1cc(O)c(C(C)(C)CC)cc1O`, the AC50 in [1] is 27.4 µM (active); in [3], 146 µM (active); in experiment [4], 19.8 µM (active); in experiment [6], 5.91 µM (active). Besides, the compound was classed as inactive in [2].

Regarding `CCO[Si](CC)(OCC)OCC`, the AC50 is 173 µM (active) in experiment [1] and 160 µM (active) in [3]. For the same compound, the result in experiment [2], in experiment [4], in experiment [6] and in [8] was inactive.

Take `O=S(=O)(O)CCCN1CCOCC1`: the result in experiment [1], in [2], in experiment [3], in [4], in experiment [6] and in experiment [8] was inactive.

For `C=CC(=O)OCC(CO)(COC(=O)C=C)COC(=O)C=C`, the AC50 was 5.46 µM (active) in [1], 54.2 µM (active) in [3] and 0.708 µM (active) in [4]. The call in experiment [2], in experiment [9], in experiment [6] and in experiment [8] was inactive.

`CCCCCCCCCCO[C@@H]1O[C@H](CO)[C@@H](O)[C@H](O)[C@H]1O`: the call in [1], in experiment [2], in experiment [3], in experiment [4], in experiment [6] and in experiment [7] was inactive. Besides, in [8], the outcome was inactive.

With `C=C(C)C(N)=O`, the outcome in [1], in experiment [2], in experiment [3], in [4], in [6] and in [8] was inactive.

In the case of `CCn1cc(C(=O)O)c(=O)c2ccc(C)nc21`, the call in [1], in [2], in experiment [3], in [4], in experiment [9] and in experiment [6] was inactive. In addition, the call in experiment [8] was inactive.

As for `CCCCCCC(C)O` (stereo not drawn), the call in experiment [1], in [2], in experiment [3], in experiment [4], in [6] and in experiment [7] was inactive. For the same compound, the call in experiment [8] was inactive.

In the case of `CCCCCC(=O)O[C@]1(C(C)=O)CC[C@H]2[C@@H]3CCC4=CC(=O)CC[C@]4(C)[C@H]3CC[C@@]21C`, the result in experiment [1], in experiment [3], in [6], in [7] and in experiment [8] was inactive. Further, the figures for the AC50 in [2] and in experiment [4] were 13.4 µM (active) and 61.2 µM (active), respectively.

Turning to `CC1(C)CC(=O)CC(C)(C)N1`, the compound was classed as inactive in [1], in experiment [2], in experiment [3], in experiment [4], in experiment [6] and in experiment [8].
